# Potency and affinity values are given separately. Inconclusive results are not listed. Entries that show only a call come without a potency. The source made the active and inactive calls.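 Rule for the calls: active = compound lowering the signal whose fitted half-maximal concentration is at most ten times its top tested dose; inconclusive = flat curve with 30 to 70% loss, or poor fit; inactive = the rest.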
# Test: Mcl1-dependent cancer cell viability – HMC-1-8 cells, luminescence, dry powder, selectivity assay for A1 inhibitor project, dose response (AID 504415)
# Conditions: HMC-1-8 (Mcl1-dependent) viability, Glo luminescence, 24 h; series mostly up to 35 µM
smiles,measurement,value
C/C1=C/C(=O)O[C@@H]2C[C@@H](CC[C@H](C)/C=C\CC1)O[C@@](O)(C1CSC(=O)N1)C2 (stereo partly specified),outcome,inactive

# Source: PubChem BioAssay AID504415 (Broad Institute, 2011)
